# PubChem BioAssay (NCI)
# About 83,000 compounds went through this panel and 20% of them were active in at least one assay; those are over-represented in the sample as a whole.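 Step 1: grow cells in 96-well plates. Step 2: add test compound at a single concentration. Step 3: incubate 48 h. Step 4: record percent growth.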 Values without a mark were called inactive. Rule for the calls: active = growth percent below 10; inactive = the rest.
# System: HL-60(TB) leukemia
# Assay: NCI-60 one-dose screen, 48 h (100 = growth as untreated, 0 = no growth, -100 = all killed)
# Conditions: 10 µM unless noted
row,SMILES,growth [%]
1,O=C(O)CCC(=O)c1ccc(C2CCCCCC2)cc1,107
2,CC(C)(C)c1ccc(C(=O)Nc2sc3cc(O)ccc3c2C(N)=O)cc1,43.3
3,O=C1CSC(c2c(F)cccc2Cl)N1NC(=O)C(O)(c1ccccc1)c1ccccc1 (centres undefined),98.3
4,COc1ccc(-c2nc3ccccn3c2-c2nnc(-c3cc(OC)c(OC)c(OC)c3)o2)cc1,85.6
